Compounds with a hit are over-represented: about 4.6% of the library has one in this group of screens.
Tau fibril FP – blocks human tau fibril formation measured by polarization | actives 0.39% (n = 280,000) | Potency, µM (highest dose often 57.7 µM), usual class: inhibitors | P10636 | K18 P301L tau heparin fibrillization, Alexa594 FP, 6 h; also: nearly all actives have a fitted effect of over 55% in size
Target sequence (P10636 561-689 P618L limits assumed): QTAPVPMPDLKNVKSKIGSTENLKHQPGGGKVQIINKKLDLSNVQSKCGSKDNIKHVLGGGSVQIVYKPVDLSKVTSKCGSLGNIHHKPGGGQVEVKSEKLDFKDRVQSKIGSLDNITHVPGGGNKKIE
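Human K18 P301L fragment (15 uM unlabeled plus 0.24 uM Alexa 594-labeled) in 100 mM sodium acetate pH 7 with compound, aggregation induced by 20 uM heparin for 6 hr at 37 C. ThT (30 uM) added for 1 hr, then Alexa 594 FP read.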
PNC inhibitor – blocks assembly of the perinucleolar compartment. activity change (PNC), negative = inhibition, % at 10 µM. PC3M PTB-GFP, PNC prevalence imaging, 16 h; hits give low values. actives 3.1% (n = 140,000). AID 2417;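 active = readout at or below -70, meaning at least 70% loss of cells showing the perinucleolar compartment, a nuclear body marking cancer cells; inconclusive = readout between -30 and a set limit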
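Read-out is percentage of cells bearing a perinucleolar compartment, from automated 20x imaging of fixed, Hoechst-stained PC3M PTB-GFP cells. Cells were seeded 4 h, then exposed 16 h to compound (23 nl of library stock) in duplicate plates.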
Tau fibril ThT – tau fibrillization inhibition (ThT binding) | P10636 | recombinant tau K18 P301L, heparin-induced fibrillization, ThT fluorescence | Potency, µM (titrated, usually from 57.4 µM), hits mostly inhibitors | actives 2.1% (n = 270,000) | AID 1460; also: nearly all actives have a fitted effect of over 55% in size
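Tau K18 P301L fragment (15 uM unlabeled plus 0.24 uM Alexa 594-labeled) in 100 mM sodium acetate pH 7 with compound, fibrillization induced by 20 uM heparin for 6 hr at 37 C. Thioflavin T (30 uM) added, fluorescence read after 1 hr (ex 450, em 510 nm).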
TRb-SRC2 inh – inhibitors of human thyroid hormone receptor beta-SRC2 interaction; TRbeta-SRC2 peptide binding, fluorescence polarization; receptor liganded with 1 µM T3; P10828; Potency, µM (highest dose often 106 µM), hits mostly inhibitors; actives 0.065% (n = 280,000); also: nearly all actives have a fitted effect of over 50% in size
Target sequence (P10828 whole entry, looked up): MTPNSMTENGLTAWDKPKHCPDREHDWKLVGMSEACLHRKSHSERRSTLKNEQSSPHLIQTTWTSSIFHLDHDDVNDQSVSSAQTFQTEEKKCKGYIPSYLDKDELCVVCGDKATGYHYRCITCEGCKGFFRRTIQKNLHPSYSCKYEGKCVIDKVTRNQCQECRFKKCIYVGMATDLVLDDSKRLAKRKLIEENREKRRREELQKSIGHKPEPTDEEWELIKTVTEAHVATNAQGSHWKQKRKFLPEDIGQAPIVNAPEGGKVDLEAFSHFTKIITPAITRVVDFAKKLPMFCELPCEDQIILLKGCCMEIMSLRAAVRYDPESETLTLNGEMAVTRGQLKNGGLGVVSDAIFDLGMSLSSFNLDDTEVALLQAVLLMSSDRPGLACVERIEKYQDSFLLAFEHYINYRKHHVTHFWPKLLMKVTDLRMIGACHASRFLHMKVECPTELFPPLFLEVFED
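Human TRb ligand-binding domain (0.6 uM) is mixed with 20 nM Texas Red SRC2 peptide and 1 uM T3; after compound addition and 5 hr at ambient temperature, polarization is measured and normalized to unbound and bound controls.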
TexasRed fluor – Texas Red fluorescence interference in TRb-SRC2 counter-screen; TRb/SRC2 Texas Red total fluorescence interference; Potency, µM (series often up to 106 µM); actives 0.29% (n = 280,000); active = well fitted curve in either direction with a large enough effect; inconclusive = small, poorly fitted or top-dose-only effect
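Human TRβ ligand-binding domain (0.6 uM) and Texas Red SRC2 peptide (20 nM) in Tris buffer with 1 uM T3 and 5% DMSO were incubated with pinned compound for 5 hr at ambient temperature. Total fluorescence was computed as S + 2P (555/632 nm).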
Tau fluor counter – counter-screen for tau fibril formation inhibitors | tau K18 P301L (four-repeat tau fragment) Alexa594 fluorescence, heparin fibrillization | Potency, µM (titrated, usually from 57.7 µM) | actives 0.93% (n = 280,000); also: nearly all actives have a fitted effect of over 55% in size
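Human K18 P301L tau (15 uM unlabeled plus 0.24 uM Alexa 594-labeled, final) in 100 mM sodium acetate pH 7 was mixed with compound and 20 uM heparin and incubated 6 hr at 37 C.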
A number is an active result; - = inactive; ? = inconclusive; . = not tested or not shown; [ ] = remark or other dose. Unless noted, calls follow the shape of the dose curve; as a rule, active = well fitted curve in the direction sought with a large enough effect; inconclusive = small, poorly fitted or top-dose-only effect, or another doubt; inactive = no such curve, though single readings can be large; an effect the other way counts as inactive or inconclusive.

SMILES	Tau fibril FP	PNC inhibitor	Tau fibril ThT	TRb-SRC2 inh	TexasRed fluor	Tau fluor counter
Cc1ccc(N=Nc2c(N)nn3c(N)c(C#N)c(C)nc23)cc1	-	.	1.4µM	-	-	?
Cc1ccc(-c2nnc(COc3cccc(-n4cnnn4)c3)o2)cc1	-	-103	-	-	-	-
CCC(=O)N1CCc2cc(Br)cc(S(=O)(=O)N3CCCC(C(=O)N(C)c4ccc(Br)cc4)C3)c21 (stereo not given)	-	.	-	-	178µM[quencher]	-
COc1ccccc1NC(=O)CSc1nc(N)c(-c2ccccc2)c(=O)[nH]1	-	.	-	-	-	-
Cc1ccc(S(=O)(=O)N2CCN(C(=O)CSc3nccn3C)CC2)cc1	-	.	-	-	-	-
CCc1ccccc1Nc1nn2c(=O)c3ccc(C(=O)Nc4ccc(OC)cc4)cc3nc2s1	-	.	?	-	-	-
O=C(NC1CCCCC1)c1ccc2c(c1)N(Cc1ccc(F)cc1)C(=O)c1ccccc1S2(=O)=O	-	.	?	-	?	?
COc1ccc2c(Cl)c(C(=O)N/N=C/c3ccc4c(c3)OCO4)sc2c1	-	-	?	-	-	-
Cc1ccc(NC(=O)Nc2cccc(C)n2)cc1	-	.	?	-	-	-
Cn1cc(CNC(=O)C23CC4CC(CC(C4)C2)C3)cn1	-	-	-	-	-	-
CCCCN(C)C(=O)c1ccc2c(c1)N(Cc1ccc(F)cc1)C(=O)c1ccccc1S2(=O)=O	-	.	?	-	0.0011µM[quencher]	?
COCCNC(=O)CN(c1ccc(OC)c(OC)c1)S(=O)(=O)c1ccc(C)cc1	-	-106	-	-	-	-
CCOc1ccc(NC(=O)Cn2nnc(-c3ccccc3NC(=O)c3cccs3)n2)cc1	?	-	-	-	-	?
O=C1NC(=O)c2cc(Nc3ccc(F)cc3)c(Nc3ccc(F)cc3)cc21	-	.	13µM	-	-	14µM[quencher]
Cc1c(O)ccc(/C(Cc2ccc3ccccc3n2)=N\N)c1O	-	.	7.1µM	-	-	11µM[quencher]
COc1ccc2c(CCNC(N)=S)c[nH]c2c1	-	.	.	-	-	-
O=C1C(=C2SCCCS2)CC/C1=C\c1ccc(F)cc1	-	-	1.1µM	-	-	-
Cc1n[nH]c(C)c1SCC(=O)Nc1ccc(F)cc1	-	-100	-	-	-	-
O=C(Nc1ccc([N+](=O)[O-])cc1)Nc1ccc(N2CCOCC2)c2nonc12	-	.	0.89µM	?	-	?
O=C(/C=C/c1ccccc1)Nc1sc2c(c1C(=O)O)CCC2	-	.	10µM	-	-	?
Cc1ccc(NC(=O)c2ccc(NCCCN3CCOCC3)c([N+](=O)[O-])c2)cc1Cl	-	-	13µM	-	-	?
Cc1ccccc1-n1sc2cc(F)ccc2c1=O	25µM	.	10µM	-	-	-
O=S(=O)(c1ccc(Br)cc1)N1CCCC1c1nc2ccccc2s1 (stereo not given)	-	-100.0	-	-	-	-
Cc1ccc(-c2ccc(C3C(C#N)=C(N)Oc4n[nH]c(C)c43)o2)cc1 (stereo not given)	-	?	6.3µM	-	-	13µM[quencher]
COc1ccc(C(=O)/C=C/c2cn(CN3CCN(C)CC3)c3ccccc23)cc1	-	-	13µM	-	-	18µM[quencher]
SMILES	Tau fibril FP	PNC inhibitor	Tau fibril ThT	TRb-SRC2 inh	TexasRed fluor	Tau fluor counter
CCNC(=O)C(CCSC)NS(=O)(=O)c1ccc(C)cc1 (stereo not given)	-	.	-	-	-	-
Cc1cccc(NC(=O)c2sc3nc4c(c(-c5cccs5)c3c2N)CN(C)CC4)c1	?	-	16µM	-	-	28µM[quencher]
COc1ccc2nc(N3C(=O)/C(=C/c4ccccc4)NC3=S)sc2c1	-	-	4µM	-	-	?
COc1cc(C(=O)NC2CCCC2)c(Br)c(OC)c1OC	-	.	-	-	-	-
Cc1cccc(C)c1NS(=O)(=O)c1ccc(OCCNS(C)(=O)=O)cc1	-	.	-	-	-	-
CCN1CCN(CC(=O)Nc2ccccc2)C(=O)C1=O	-	-	-	-	-	-
O=C(CSc1ncn[nH]1)Nc1ccc(Cl)c(S(=O)(=O)N2CCOCC2)c1	-	.	-	-	-	-
CCOc1ccc(NC(=O)CCCCn2c(=O)[nH]c3ccsc3c2=O)cc1	-	.	-	-	-	-
Cc1cc(Nc2cccc(Cl)c2)nc2ccc(NC(=O)c3cccc(N(C)C)c3)cc12	-	.	?	-	-	4.5µM[quencher]
CCCN1C(=O)/C(=C\C=C2\N(CC)c3ccccc3C2(C)C)SC1=S	-	.	?	-	-	-
Cc1cccc(C(=O)N2CCc3cc(CNC(=O)c4ccco4)ccc32)c1	-	.	-	-	-	-
N#Cc1c(-c2ccccc2)ccnc1Oc1ccccc1	-	-96	-	-	-	-
COc1ccc(CC(=O)Nc2ccc(C(C)=O)cc2)cc1	-	.	?	-	-	-
CCCCCC1CC(CC(=O)Nc2nncs2)C(=O)O1 (stereo not given)	-	-100	-	-	-	-
O=C1c2c(O)cc(O)cc2OC(c2ccc(O)c(O)c2)C1O (stereo not given)	-	.	?	-	-	-
O=[N+]([O-])c1ccc(N=Nc2c(Cl)cc(O)cc2Cl)cc1	32µM	.	.	-	-	8.9µM[quencher]
Cc1cc(C)cc(N(CC(=O)NC2CCCC2)C(=O)C2(C)CC(=O)N=C3C=CC=CN32)c1 (stereo not given)	-	.	-	-	-	-
COc1ccc(C(=O)/C=C/c2cn(CC(O)CN3CCc4ccccc43)c3ccccc23)cc1OC (stereo not given)	-	.	?	-	-	?
CCN1CCN(C(=O)c2nn(-c3ccccc3)c(=O)c3ccccc23)CC1	-	-	-	-	-	-
COc1ccc(NC(=O)c2cccnc2NCCc2ccccc2)cc1	-	-	-	-	-	?
O=C(Nc1cccnc1)c1c(F)c(F)c(F)c(F)c1F	-	-107	-	-	-	-
Cc1cccc(NC(=S)N(CCN(C)C)Cc2cc3cc(C)ccc3[nH]c2=O)c1	-	.	?	-	-	-
Cn1cnnc1SCC(=O)Nc1cc(C(=O)O)cc(C(=O)O)c1	-	.	-	-	-	-
CCOc1ccc(NC(=S)N(CCc2c(C)[nH]c3ccc(C)cc23)Cc2ccco2)cc1	-	-	?	-	-	?
CC(C)N1CCC2(CC1)C(C#N)=C(N)NC(S)=C2C#N	?	-	20µM	-	-	?
Cc1cc(C)cc(NC(=O)c2cc(S(=O)(=O)N3CCc4ccccc43)cn2C)c1	-	.	-	-	?	?
CCOc1ccc(S(=O)(=O)Nc2ccc3oc(C)c(C(=O)OCCOC)c3c2)cc1	-	.	-	-	-	-
C/C(=N\N=C\c1ccc(N(C)C)cc1)c1cccc([N+](=O)[O-])c1	-	-	1.26µM	-	-	-
COc1ccc(/C=C(/NC(=O)/C=C/c2ccccc2)C(=O)N2CCOCC2)cc1	-	?	-	-	-	-
Cc1nn(CCc2nc(-c3ccco3)cs2)c2[nH]c(=O)cc(C(F)(F)F)c12	?	?	25.1µM	-	-	-
